Among the data in paper PMC7862700, “An all-to-all approach to the identification of sequence-specific readers for epigenetic DNA modifications on cytosine” are binding signal values, retold here.

What all share (assay): DAPPL (digital affinity profiling via proximity ligation, sequencing); 10 mM Tris-HCl pH 7.5, 50 mM NaCl, 1 mM DTT, 4% glycerol, room temperature, 30 min; GST-TFs on glutathione beads, 16-mer random dsDNA library, 0.1% formaldehyde crosslink after washing; high values mean tight binding
Holding throughout (settings): protein: recombinant; tags: N-terminal GST; dsDNA, one strand shown

One assay concerns the target T1, ERF (Homo sapiens, UniProt P50548 1-548).
T1 sequence: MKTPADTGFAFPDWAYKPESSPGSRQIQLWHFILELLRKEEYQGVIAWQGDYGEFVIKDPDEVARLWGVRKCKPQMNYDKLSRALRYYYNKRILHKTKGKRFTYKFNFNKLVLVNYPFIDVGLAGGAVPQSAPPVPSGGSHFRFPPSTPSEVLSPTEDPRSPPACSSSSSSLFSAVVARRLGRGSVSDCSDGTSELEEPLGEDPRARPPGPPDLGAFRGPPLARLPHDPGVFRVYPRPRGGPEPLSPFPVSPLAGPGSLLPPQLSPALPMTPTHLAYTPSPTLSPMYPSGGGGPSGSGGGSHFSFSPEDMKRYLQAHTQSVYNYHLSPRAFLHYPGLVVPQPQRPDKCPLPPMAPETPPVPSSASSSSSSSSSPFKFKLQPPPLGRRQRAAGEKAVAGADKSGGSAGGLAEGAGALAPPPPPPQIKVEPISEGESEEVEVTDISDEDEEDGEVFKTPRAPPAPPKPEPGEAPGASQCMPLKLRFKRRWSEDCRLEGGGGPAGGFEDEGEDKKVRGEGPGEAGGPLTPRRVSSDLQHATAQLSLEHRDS
A digest of the protocol: (§1)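 Human transcription factors carrying a GST fusion were produced in yeast, bound to glutathione beads, tagged with DNA barcodes and pooled together with a tag-only sample. Each pool was held with 200 nmole of a random double-stranded 16-mer DNA library in Tris/NaCl/DTT/glycerol buffer for 30 min at room temperature, then washed, crosslinked in 0.1% formaldehyde, proximity-ligated with BsaI/T4 ligase (1 h, 37 °C), PCR-amplified and sequenced on an Illumina NextSeq500. Binding signal is the read frequency of each hexamer for a given factor divided by its frequency in the tag-only sample.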

Another assay addresses T2, ETV3L (Homo sapiens, UniProt Q6ZN32 1-361).
T2 sequence: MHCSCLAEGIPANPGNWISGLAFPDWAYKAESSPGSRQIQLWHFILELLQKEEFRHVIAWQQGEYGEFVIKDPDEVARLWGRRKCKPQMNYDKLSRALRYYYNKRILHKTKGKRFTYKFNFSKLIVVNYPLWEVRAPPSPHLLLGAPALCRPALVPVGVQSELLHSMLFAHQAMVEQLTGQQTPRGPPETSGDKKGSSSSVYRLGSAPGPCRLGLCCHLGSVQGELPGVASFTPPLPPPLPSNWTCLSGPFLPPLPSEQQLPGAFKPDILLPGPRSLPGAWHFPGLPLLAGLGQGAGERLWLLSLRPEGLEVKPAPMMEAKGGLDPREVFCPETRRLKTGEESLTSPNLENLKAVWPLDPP
In short, it runs like this: as §1

A further assay deals with T3, ETS2 (Homo sapiens, UniProt P15036 1-469).
T3 sequence: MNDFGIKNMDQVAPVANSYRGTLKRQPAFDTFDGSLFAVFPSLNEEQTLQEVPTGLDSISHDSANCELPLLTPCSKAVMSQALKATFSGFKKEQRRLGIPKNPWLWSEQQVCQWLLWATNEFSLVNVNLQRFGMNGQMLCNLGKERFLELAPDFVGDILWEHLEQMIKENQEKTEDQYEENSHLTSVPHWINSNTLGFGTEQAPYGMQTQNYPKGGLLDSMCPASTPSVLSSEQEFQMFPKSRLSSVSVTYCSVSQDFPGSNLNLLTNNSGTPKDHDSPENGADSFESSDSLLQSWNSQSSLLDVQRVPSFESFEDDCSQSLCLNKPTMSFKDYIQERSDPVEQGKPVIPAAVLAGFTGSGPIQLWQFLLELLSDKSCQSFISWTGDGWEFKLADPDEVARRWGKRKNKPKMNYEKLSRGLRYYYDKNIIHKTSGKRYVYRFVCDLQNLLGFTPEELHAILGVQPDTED
A digest of the protocol:
as §1

In another assay the target is T4, SPDEF (Homo sapiens, UniProt O95238 1-335).
T4 sequence: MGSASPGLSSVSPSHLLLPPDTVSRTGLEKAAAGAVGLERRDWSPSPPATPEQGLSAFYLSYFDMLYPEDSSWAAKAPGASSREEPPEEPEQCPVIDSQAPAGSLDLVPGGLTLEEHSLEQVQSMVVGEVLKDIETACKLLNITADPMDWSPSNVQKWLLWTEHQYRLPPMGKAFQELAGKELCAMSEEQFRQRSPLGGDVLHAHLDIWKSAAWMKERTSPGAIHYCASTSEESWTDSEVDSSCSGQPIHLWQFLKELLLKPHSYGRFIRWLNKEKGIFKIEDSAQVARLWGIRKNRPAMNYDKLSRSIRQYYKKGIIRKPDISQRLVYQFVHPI
In short, it runs like this: as §1

The target in another assay is T5, ETV7 (Homo sapiens, UniProt Q9Y603 1-341).
T5 sequence: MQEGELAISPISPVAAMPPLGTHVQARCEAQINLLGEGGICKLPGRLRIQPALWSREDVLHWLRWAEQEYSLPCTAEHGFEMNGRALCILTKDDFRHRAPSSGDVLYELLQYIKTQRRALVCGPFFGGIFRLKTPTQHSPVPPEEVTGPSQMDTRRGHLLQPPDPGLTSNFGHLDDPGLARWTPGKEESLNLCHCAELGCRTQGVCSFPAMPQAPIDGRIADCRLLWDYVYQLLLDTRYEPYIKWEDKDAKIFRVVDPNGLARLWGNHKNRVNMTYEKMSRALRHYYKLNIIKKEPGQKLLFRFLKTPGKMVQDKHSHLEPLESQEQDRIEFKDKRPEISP
A digest of the protocol:
as §1

Another assay concerns the target T6, ELF5 (Homo sapiens, UniProt Q9UKW6-2 1-255).
T6 sequence: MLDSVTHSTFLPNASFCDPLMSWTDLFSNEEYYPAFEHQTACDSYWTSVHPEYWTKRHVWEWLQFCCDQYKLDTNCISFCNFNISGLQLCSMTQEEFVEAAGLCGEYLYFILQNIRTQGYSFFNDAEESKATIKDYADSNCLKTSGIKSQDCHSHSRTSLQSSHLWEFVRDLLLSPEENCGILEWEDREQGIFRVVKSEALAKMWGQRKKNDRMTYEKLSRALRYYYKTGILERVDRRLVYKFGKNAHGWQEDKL
In short, it runs like this: as §1

Another assay addresses T7, ETV3 (Homo sapiens, UniProt P41162-2 1-143).
T7 sequence: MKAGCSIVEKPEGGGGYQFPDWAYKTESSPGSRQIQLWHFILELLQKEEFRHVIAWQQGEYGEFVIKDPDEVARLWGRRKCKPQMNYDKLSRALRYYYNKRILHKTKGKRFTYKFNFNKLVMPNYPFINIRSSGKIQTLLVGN
A digest of the protocol: as §1

A further assay has as its target ETV6 (Homo sapiens, UniProt P41212 1-452). In short, it runs like this:
as §1

Chain of ETV6 (P41212 whole entry): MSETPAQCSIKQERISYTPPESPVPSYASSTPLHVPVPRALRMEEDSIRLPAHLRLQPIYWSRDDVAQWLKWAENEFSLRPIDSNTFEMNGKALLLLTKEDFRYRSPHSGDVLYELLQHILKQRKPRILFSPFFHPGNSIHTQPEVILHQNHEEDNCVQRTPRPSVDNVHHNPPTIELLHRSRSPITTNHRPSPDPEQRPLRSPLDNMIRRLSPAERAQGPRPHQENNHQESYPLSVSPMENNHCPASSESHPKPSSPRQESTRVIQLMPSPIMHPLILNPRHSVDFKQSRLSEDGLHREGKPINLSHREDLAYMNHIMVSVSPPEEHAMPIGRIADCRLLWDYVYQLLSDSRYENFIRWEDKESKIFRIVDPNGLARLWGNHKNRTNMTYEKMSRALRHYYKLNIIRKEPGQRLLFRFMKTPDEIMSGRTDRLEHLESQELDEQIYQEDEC

Consider CTCGCA, for which the binding signal in the assay with ERF was 1.26 fold enrichment (6-mer frequency, TF over GST control); with ETV3L, 1.3 fold enrichment (6-mer frequency, TF over GST control); in the assay with ETS2, 1.35 fold enrichment (6-mer frequency, TF over GST control); with SPDEF it was 1.2 fold enrichment (6-mer frequency, TF over GST control); with ETV7 it was 1.23 fold enrichment (6-mer frequency, TF over GST control); in the assay with ELF5, 1.15 fold enrichment (6-mer frequency, TF over GST control). Moreover, the binding signal with ETV3 is 1.34 fold enrichment (6-mer frequency, TF over GST control); in the assay with ETV6 it was 1.19 fold enrichment (6-mer frequency, TF over GST control).

In the case of ACTACT, the binding signal in the assay with ERF was 1.33 fold enrichment (6-mer frequency, TF over GST control); with ETV3L, 1.37 fold enrichment (6-mer frequency, TF over GST control); with ETS2, 1.25 fold enrichment (6-mer frequency, TF over GST control); in the assay with SPDEF, 1.15 fold enrichment (6-mer frequency, TF over GST control); with ETV7 it was 1.35 fold enrichment (6-mer frequency, TF over GST control); in the assay with ELF5, 1.34 fold enrichment (6-mer frequency, TF over GST control). The binding signal with ETV3 is 1.13 fold enrichment (6-mer frequency, TF over GST control); with ETV6, 1.27 fold enrichment (6-mer frequency, TF over GST control).

In the case of TCATCT, the binding signal with ERF is 1.21 fold enrichment (6-mer frequency, TF over GST control); in the assay with ETV3L it was 1.22 fold enrichment (6-mer frequency, TF over GST control); in the assay with ETS2 it was 1.2 fold enrichment (6-mer frequency, TF over GST control); with SPDEF it was 1.07 fold enrichment (6-mer frequency, TF over GST control); in the assay with ETV7, 1.14 fold enrichment (6-mer frequency, TF over GST control); in the assay with ELF5 it was 1.17 fold enrichment (6-mer frequency, TF over GST control). The binding signal with ETV3 was 1.19 fold enrichment (6-mer frequency, TF over GST control); with ETV6, 1.22 fold enrichment (6-mer frequency, TF over GST control).

Take TATTTT: the binding signal with ERF was 1.19 fold enrichment (6-mer frequency, TF over GST control); with ETV3L, 1.41 fold enrichment (6-mer frequency, TF over GST control); with ETS2, 1.35 fold enrichment (6-mer frequency, TF over GST control); with SPDEF, 1.24 fold enrichment (6-mer frequency, TF over GST control); with ETV7, 1.49 fold enrichment (6-mer frequency, TF over GST control); in the assay with ELF5, 1.29 fold enrichment (6-mer frequency, TF over GST control). Besides, the binding signal is 1.39 fold enrichment (6-mer frequency, TF over GST control) with ETV3 and 1.36 fold enrichment (6-mer frequency, TF over GST control) with ETV6.

With TCCGGC, the binding signal in the assay with ERF was 2.13 fold enrichment (6-mer frequency, TF over GST control); with ETV3L it was 2.23 fold enrichment (6-mer frequency, TF over GST control); with ETS2, 2.08 fold enrichment (6-mer frequency, TF over GST control); with SPDEF it was 3.14 fold enrichment (6-mer frequency, TF over GST control); in the assay with ETV7, 1.95 fold enrichment (6-mer frequency, TF over GST control); with ELF5, 2.67 fold enrichment (6-mer frequency, TF over GST control). The binding signal was 2.32 fold enrichment (6-mer frequency, TF over GST control) in the assay with ETV3 and 2.28 fold enrichment (6-mer frequency, TF over GST control) with ETV6.

Take CTTATA: the binding signal with ERF is 1.29 fold enrichment (6-mer frequency, TF over GST control); in the assay with ETV3L it was 1.35 fold enrichment (6-mer frequency, TF over GST control); in the assay with ETS2, 1.41 fold enrichment (6-mer frequency, TF over GST control); in the assay with SPDEF, 1.51 fold enrichment (6-mer frequency, TF over GST control); with ETV7, 1.39 fold enrichment (6-mer frequency, TF over GST control); in the assay with ELF5, 1.48 fold enrichment (6-mer frequency, TF over GST control). The binding signal with ETV3 is 1.28 fold enrichment (6-mer frequency, TF over GST control); with ETV6, 1.33 fold enrichment (6-mer frequency, TF over GST control).

CCGCCT: the binding signal in the assay with ERF was 1.35 fold enrichment (6-mer frequency, TF over GST control); with ETV3L, 1.49 fold enrichment (6-mer frequency, TF over GST control); in the assay with ETS2, 1.41 fold enrichment (6-mer frequency, TF over GST control); with SPDEF, 1.75 fold enrichment (6-mer frequency, TF over GST control); with ETV7, 1.52 fold enrichment (6-mer frequency, TF over GST control); with ELF5, 1.84 fold enrichment (6-mer frequency, TF over GST control). Further, the binding signal with ETV3 is 1.64 fold enrichment (6-mer frequency, TF over GST control); with ETV6, 1.64 fold enrichment (6-mer frequency, TF over GST control).
